Compounds with a hit are over-represented: about 2.8% of the library has one in this group of screens.
CF NFkB inh: inhibitors of cystic fibrosis induced NF-kB | inhibition, % at 5 µM | 360,000 compounds, 0.86% hits | KKLEB NF-kB-GFP reporter, PAF-induced, GFP fluorescence overnight;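 active means at least 50% inhibition at 5 µM, scaled per plate between neutral and stimulator controls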;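 further: PAF is a Pseudomonas aeruginosa culture filtrate used as stimulus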
Peg3 promoter: reduces Peg3 promoter-driven luciferase expression in HeLa; inhibition, % at 20 µM; HeLa PEG-Prom luciferase reporter, luminescence, overnight; 360,000 compounds, 1.7% hits; AID 588405;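 active means inhibition of at least 50% at 20 µM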
TRPM1 prom inh: inhibitors of MITF-driven TRPM1 promoter in melanoma cells; AID 488899; SK-MEL-5 TRPM1 promoter luciferase, 24 h; 330,000 compounds, 0.83% hits; inhibition, % at 12.5 µM;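 active means mean inhibition across replicates of 60% or more, whatever share of single replicates reaches that level; inconclusive means some that reach 60%, reason not given; inactive means mean inhibition across replicates below 60%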
HIF-2a block: blocks HIF-2a reporter activity; 786-0 RCC cells HIF-2a reporter, luciferase luminescence, overnight; inhibition, % at 18.8 µM; 360,000 compounds, 0.72% hits;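 active means inhibition of the luminescence signal of 40% or more relative to plate controls, in a single-dose primary screen at 18.75 µM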
KKLEB cytotox: reduces viability of KKLEB cystic fibrosis airway cells; KKLEB CF airway cells viability, ATPlite luminescence, overnight; hits give low values; cells stimulated with P. aeruginosa culture filtrate; 360,000 compounds, 0.36% hits; AID 602141; activity change (cytotoxicity), % at 5 µM;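 active means corrected activity change at or below -50% at 5 µM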
Beta2AR agonist: agonists of human beta-2 adrenergic receptor inducing internalization; Am2.2-beta2AR cells, FAP receptor internalization, flow cytometry; response, % (test concentration not listed); 340,000 compounds, 0.43% hits;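 active means response above a set limit, near 3 SD of response in nonfluorescent compounds, cut at about 42% in these data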
Target sequence (P07550 whole entry, looked up): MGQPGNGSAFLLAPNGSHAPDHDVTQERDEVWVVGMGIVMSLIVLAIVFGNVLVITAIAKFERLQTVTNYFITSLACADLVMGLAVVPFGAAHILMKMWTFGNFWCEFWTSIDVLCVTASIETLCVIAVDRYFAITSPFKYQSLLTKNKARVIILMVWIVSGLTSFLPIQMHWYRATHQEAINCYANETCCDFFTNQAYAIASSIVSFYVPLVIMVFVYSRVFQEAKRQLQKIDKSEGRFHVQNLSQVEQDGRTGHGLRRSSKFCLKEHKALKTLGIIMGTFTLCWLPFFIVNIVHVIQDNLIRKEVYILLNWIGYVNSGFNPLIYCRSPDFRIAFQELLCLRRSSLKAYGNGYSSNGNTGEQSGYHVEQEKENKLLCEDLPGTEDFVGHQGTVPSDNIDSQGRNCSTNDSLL
Each line names hits and unclear results; the compound was inactive in the other large screens.

CCOC(=O)N1CCN(C(=O)C2CCN(C(=O)c3ccccc3C)CC2)CC1	Peg3 promoter 106.8, TRPM1 prom inh 74.4, Beta2AR agonist 48.7
Nc1ccn([C@@H]2O[C@H](CNC(=O)[C@@H](N)CSCc3ccccc3)[C@@H](O)[C@H]2O)c(=O)n1	none (no result: TRPM1 prom inh, Beta2AR agonist)
O=C(NCc1ccccc1)c1sc(=S)n2c1[nH]c(=O)c1ccccc12	CF NFkB inh 51.3
COc1ccc(OCC(=O)Nc2cccc(NC(=O)COc3ccc(OC)cc3)n2)cc1	KKLEB cytotox -62.9
Nc1ccn([C@@H]2O[C@H](CO)[C@@H](O)[C@@H]2O)c(=O)n1	none
CN(N=Cc1ccccc1O)c1ccc2ccccc2n1	none (no result: TRPM1 prom inh, Beta2AR agonist)
Nc1cccc(-c2c[nH]c3ncc(-c4cccnc4)cc23)c1	CF NFkB inh 80
O=C1/C(=C/c2ccccc2Cl)SC(=S)N1CCC(=O)N1CCCCC1CCO (stereo unspecified)	Peg3 promoter 55
[O-][N+]1=c2ccc(Nc3ccccc3)cc2=NC12CCCCC2	CF NFkB inh 85, Peg3 promoter 104, TRPM1 prom inh 61
Cc1cccc(NC2=C/C(=N/S(=O)(=O)c3cccs3)c3ccccc3C2=O)c1	CF NFkB inh 93.2, TRPM1 prom inh 102.3, KKLEB cytotox -64.6
CCCNC1=C(N(C(C)=O)c2cccc(F)c2)C(=O)c2ccccc2C1=O	CF NFkB inh 81.3, Peg3 promoter 84.7, TRPM1 prom inh 98.4, HIF-2a block 73.1, KKLEB cytotox -55.6
N#C/C(=C/c1ccc(-c2ccc([N+](=O)[O-])cc2)o1)c1nnc(N2CCOCC2)n1-c1ccccc1	Peg3 promoter 66.8
COc1ccc([C@H]2C[C@@H](O)[C@H](n3cc(-c4ccc(F)cc4)nn3)CN2CC2CCCCC2)cc1	none (no result: TRPM1 prom inh, Beta2AR agonist)
Cc1ccc(NCCCn2cnc(C(=O)Nc3ccc(C)c(C)c3)n2)cc1C	none
COc1ncnc2c1ncn2CCCNC1CCN(Cc2ccccc2)CC1	none (no result: TRPM1 prom inh, Beta2AR agonist)
O=[N+]([O-])c1ccc(/C=[N+](\[O-])[C@@H]2CCCC[C@@H]2/[N+]([O-])=C/c2ccc([N+](=O)[O-])o2)o1	TRPM1 prom inh 84
O=C(CN1CCN(S(=O)(=O)c2ccc(Br)cc2)CC1)N/N=C/c1ccc(Cl)c([N+](=O)[O-])c1	Peg3 promoter 93
CCOC(=O)CSc1ccc(C(=O)NCCN2CCOCC2)cc1[N+](=O)[O-]	none
CCCC(=O)NC(c1ccco1)c1cc([N+](=O)[O-])c2cccnc2c1O (stereo unspecified)	CF NFkB inh 57
CC(=O)Nc1cc(-c2cccc(NS(C)(=O)=O)c2)cn2c(-c3ccc(F)c(Cl)c3)cnc12	none (no result: TRPM1 prom inh, Beta2AR agonist)
COc1ccc(CN(CCN(C)C)c2ccccn2)cc1	none
c1ccc(-c2ccc(OCCCNC3CCCC3)cc2)cc1	Peg3 promoter 74.3
Cc1[nH]nc2c1C(c1ccco1)C(C#N)=C(N)O2 (stereo unspecified)	none
O=C(O)c1ccccc1C(=O)OCC1CCC(=NO)CC1 (stereo unspecified)	none (no result: TRPM1 prom inh, Beta2AR agonist)
CCN1CCN(c2ccc(S(=O)(=O)N3CCCCC3)cc2NC(=O)/C=C/c2cc(OC)ccc2OC)CC1	Peg3 promoter 101.2
COc1ccc(CN2CCC(N(CCc3ccccc3)Cc3ccccc3)CC2)c(OC)c1	Peg3 promoter 63
CC(=O)c1ccc(NC(=O)c2cccc(N3C(=O)c4ccccc4C3=O)c2)cc1	Beta2AR agonist 81.2
CCC(=O)NC(c1cc(Cl)c2cccnc2c1O)C(C)C (stereo unspecified)	none
COc1ccccc1-c1n[nH]nc1C1=CC(=O)C[C@H](c2ccc(F)cc2)C1	none (no result: TRPM1 prom inh, Beta2AR agonist)
Cc1c(CCC(=O)NCCCC(=O)O)c(=O)oc2cc3oc4c(c3cc12)CCCC4	HIF-2a block 72
COc1ccc(C(C(=O)NC2CCCCC2)N(Cc2ccco2)C(=O)c2snc(C(N)=O)c2N)cc1 (stereo unspecified)	Peg3 promoter 57.9
COc1cccc2c1-c1c(O)cccc1C2=O	none
O=C1C=CC(=O)N1c1ccccn1	none
O=C(Nc1ccc(Cl)cn1)C1CCCN(c2ncnc3c2nc2n3CCCCC2)C1 (stereo unspecified)	Peg3 promoter 56
CCOC(=O)C1CCCN(C(=O)Cc2ccc(OC)c(OC)c2)CC1 (stereo unspecified)	none (no result: TRPM1 prom inh, Beta2AR agonist)
NCCN1CCN(CC(=O)N2c3ccccc3C(=O)Nc3cccnc32)CC1	none
CC1(C(=O)NS(=O)(=O)c2ccc(Br)cc2)CCN1C(=O)CCc1ccccc1 (stereo unspecified)	none (no result: TRPM1 prom inh, Beta2AR agonist)
CN1C=Nc2c(ncn2C2CCC(CO)O2)C1O (stereo unspecified)	none (no result: CF NFkB inh, Peg3 promoter, TRPM1 prom inh, KKLEB cytotox, Beta2AR agonist)
Cc1c(CCC(=O)NCCCCCC(=O)O)c(=O)oc2c(C)c3oc4c(c3cc12)CCCC4	none
CCOC(=O)Nc1ccc2c(c1)N(C(=O)N1CCN(C)CC1)c1ccccc1S2	none
CSc1nc2ccc(NC(=O)CS(=O)(=O)c3ccccc3)cc2s1	none (no result: TRPM1 prom inh, Beta2AR agonist)
Cc1ccc(S(=O)(=O)NC(=O)C2(C)CCN2C(=O)c2cccc(F)c2)nc1 (stereo unspecified)	none (no result: TRPM1 prom inh, Beta2AR agonist)
Cn1c(NCCN2CCCC2)nc2cc(-c3cccc(C(F)(F)F)c3)sc2c1=O	Peg3 promoter 58.1 (no result: TRPM1 prom inh, Beta2AR agonist)
COC(=O)[C@]12CCCCC=C1N(CCc1ccc(OC)c(OC)c1)C(=O)[C@H](CC(=O)NCCC(C)C)C2	none (no result: CF NFkB inh, Peg3 promoter, TRPM1 prom inh, KKLEB cytotox, Beta2AR agonist)
CCN1/C(=C/c2cccc[n+]2C)Sc2ccc(OC)cc21	none
O=C(CCCOc1ccc(Cl)cc1Cl)N/N=C/c1ccccc1O	Peg3 promoter 52
CCOC(=O)NNC(=O)CCn1c2c(c3ccccc31)CCCC2	CF NFkB inh 62
Nc1nc(N)c2cc(Sc3cccc(C(F)(F)F)c3)ccc2n1	Peg3 promoter 107 (no result: TRPM1 prom inh, Beta2AR agonist)
Cc1cnc(N=Nc2ccccc2)[nH]1	none
O=C(NCc1ccc(F)cc1F)[C@@H]1CCCN1C(=O)[C@@H]1CCCN1	none (no result: CF NFkB inh, Peg3 promoter, TRPM1 prom inh, KKLEB cytotox, Beta2AR agonist)
O=C1Cc2c([nH]c3ccc([N+](=O)[O-])cc23)-c2ccccc2N1	CF NFkB inh 83.5, Peg3 promoter 108.1
CSc1nnc(NC(=O)c2nc(S(=O)(=O)Cc3ccccc3)ncc2Cl)s1	CF NFkB inh 91.4, Peg3 promoter 105.0, TRPM1 prom inh 67.6, KKLEB cytotox -82.0
Cc1noc(C)c1-c1ccc(C(=O)NC2CCCCC2)c2occc12	none (no result: TRPM1 prom inh, Beta2AR agonist)
N/C(Cc1ccc([N+](=O)[O-])cc1)=N\OC(=O)c1ccc2ccccc2c1	Peg3 promoter 81

From PubChem
